Screening data: PubChem, National Center for Advancing Translational Sciences (NCATS)
BLM helicase inh: inhibitors of human Bloom syndrome helicase BLM; Potency, µM (highest dose often 56.1 µM), inactives show at the top dose activity change, negative = inhibition, usual class: inhibitors; 350,000 tested, 0.2% active; recombinant BLM DNA unwinding, fluorescence dequenching;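 also: plate controls were vehicle for no effect and no enzyme for full effect; nearly all actives have a fitted effect of over 35% in size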
APE1 inh-1: inhibitors of human APE1 endonuclease | P27695 | recombinant APE1, TAMRA/BHQ-2 abasic DNA cleavage fluorescence | Potency, µM (doses to about 65.8 µM), without a hit: top-dose activity change, negative = inhibition, actives largely listed as inhibitors | 350,000 tested, 0.35% active | AID 2517;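 also: plate controls were vehicle for no effect and reference inhibitor for full effect; nearly all actives have a fitted effect of over 55% in size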
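Compound pre-exposure to 0.75 nM APE1, 15 min at ambient temperature. Reaction initiated with 50 nM TAMRA/BHQ-2 THF substrate, read immediately in kinetic mode, 525 nm excitation, 598 nm emission.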
Tb PGK inh: blocks T. brucei phosphoglycerate kinase. 380,000 tested, 0.043% active. PGK/GAPDH coupled, Kinase-Glo luminescence, 60 min. P07378. Potency, µM (highest dose often 57.5 µM), without a hit: at the top dose activity change, negative = inhibition, actives largely listed as inhibitors; also: nearly all actives have a fitted effect of over 60% in size
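Recombinant glycosomal PGK reaction used 1,3-bisphosphoglycerate generated in-well by GAPDH (100nM final) in 100mM TEA pH 7.6, 5mM MgCl2, 0.01% Tween-20. After 60 minutes at room temperature, ATP was read by Kinase-Glo Plus luminescence end-point.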
RECQ1 helicase: blocks DNA unwinding by human RECQ1; P46063; RECQ1 DNA unwinding, red fluorescence kinetic read; Potency, µM (top dose mostly 57.3 µM), without a hit: at the top dose activity, negative = inhibition, hits mostly inhibitors; 240,000 tested, 0.54% active; AID 2549;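 also: plate controls were vehicle for no effect and no enzyme for full effect; nearly all actives have a fitted effect of over 30% in size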
Target sequence (P46063 whole entry, looked up): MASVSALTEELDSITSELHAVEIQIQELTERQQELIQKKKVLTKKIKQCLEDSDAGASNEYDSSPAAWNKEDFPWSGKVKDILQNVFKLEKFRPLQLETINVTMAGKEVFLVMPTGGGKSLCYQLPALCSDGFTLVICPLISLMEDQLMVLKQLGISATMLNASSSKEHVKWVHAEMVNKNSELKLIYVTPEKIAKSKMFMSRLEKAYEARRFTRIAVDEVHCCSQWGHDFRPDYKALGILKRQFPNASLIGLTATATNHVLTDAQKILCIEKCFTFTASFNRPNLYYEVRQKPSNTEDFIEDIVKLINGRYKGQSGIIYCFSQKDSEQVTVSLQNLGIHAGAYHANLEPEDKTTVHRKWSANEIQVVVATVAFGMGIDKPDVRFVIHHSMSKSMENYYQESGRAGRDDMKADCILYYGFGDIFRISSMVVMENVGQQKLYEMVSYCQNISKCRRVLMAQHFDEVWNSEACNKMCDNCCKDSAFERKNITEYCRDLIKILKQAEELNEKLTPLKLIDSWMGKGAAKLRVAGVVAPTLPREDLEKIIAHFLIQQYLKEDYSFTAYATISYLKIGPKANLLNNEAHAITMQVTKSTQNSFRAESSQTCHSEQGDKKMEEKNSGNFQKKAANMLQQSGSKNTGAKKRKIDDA
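50 nM RECQ1T1 preincubated 15 min with compound in Tris pH 8.0 buffer with MgCl2, DTT, Tween-20 and 2.5 ug/ml poly(dI-dC); started with 200 nM TAMRA/BHQ-2 forked duplex and 2 mM ATP. Unwinding read as fluorescence (525/598 nm), two reads 2 h apart.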
FEN1 inhibitor: inhibitors of human flap endonuclease 1 | P39748 | Recombinant FEN1 flap cleavage, fluorescence, 15 min | Potency, µM (top dose mostly 114 µM), inactives show at the highest dose activity change, negative = inhibition, usual class: inhibitors | 390,000 tested, 0.35% active; also: nearly all actives have a fitted effect of over 65% in size
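Enzyme 10 nM, 15 min RT preincubation with compound; start with substrate 50 nM final; reads at 0 and 15 min; qHTS titration, four-parameter Hill fit.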
APE1 dye cs: counter-screen for APE1 inhibitors: DNA dye displacement; 480 tested, 7% active; DNA fluorescent dye displacement counterscreen, fluorescence; Potency, µM (titrated, usually from 28.5 µM), inactives show at the top dose activity change, negative = inhibition, usual class: inhibitors; AID 2564; shares compounds with APE1 inh-1;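 also: loss of thiazole orange fluorescence as the dye is displaced from duplex DNA; 0% = ThO with dsDNA and no compound and -100% = ThO without dsDNA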
EndoIV counter: blocks E. coli endonuclease IV DNA cleavage | Potency, µM (top dose mostly 27.1 µM), for inactives: at the highest dose activity change, negative = inhibition, actives largely listed as inhibitors | 560 tested, 4% active | E. coli Endo IV, fluorogenic AP-site DNA cleavage | shares compounds with APE1 inh-1 | AID 2565;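 also: plate controls were uninhibited enzyme wells for no effect and no enzyme buffer wells for full effect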
APE1 inh-2: confirmation of inhibitors of human APE1 endonuclease. AID 2572. shares compounds with APE1 inh-1. 750 tested, 44% active. purified APE1, fluorogenic abasic-site DNA cleavage. Potency, µM (titrated, usually from 57.1 µM), for inactives: at the top dose activity change, negative = inhibition, most hits filed as inhibitors; also: nearly all actives have a fitted effect of over 30% in size
APE1 FP inh: APE1 (human) DNA binding inhibition, fluorescence polarization | shares compounds with APE1 inh-1 | APE1 binding to TAMRA-labelled double-stranded DNA, fluorescence polarization displacement | Potency, µM (titrated, usually from 28.5 µM), for inactives: top-dose activity, negative = inhibition, actives largely listed as inhibitors | 480 tested, 7% active
An asterisk follows results filed as active; i = inactive; ? = inconclusive; / = no result shown; [ ] = another dose, or the depositor's remark. A selection: hits, their analogues and other compounds. The true share with any hit is near 0.74%. Calls follow the shape of the dose curve; as a rule, active = well fitted curve in the direction sought with a large enough effect; inconclusive = small, poorly fitted or top-dose-only effect, or another doubt; inactive = no such curve, though single readings can be large; an effect the other way counts as inactive or inconclusive. Unless noted, % is scaled to controls: 0 for no effect and ±100 for the full control effect; potency is read from the fitted curve at half-maximal effect.

SMILES | BLM helicase inh | APE1 inh-1 | Tb PGK inh | RECQ1 helicase | FEN1 inhibitor | APE1 inh-2 | others
O=c1c2ccccc2sn1-c1cc(S(=O)(=O)N2CCOCC2)ccc1N1CCCC1 | -0.8% | -2.2% | -7.1% | -3.3% | -13.6% | /
O=C(O[C@@H]1OC2COC(=O)c3cc(O)c(O)c(O)c3-c3c(cc(O)c(O)c3O)C(=O)O[C@@H]([C@H]1O)[C@@H]2O)c1cc(O)c(O)c(O)c1 | 5.62µM* | 0.0708µM* | -82.1% | -28.5% | 0.708µM* | 0.0501µM* | APE1 dye cs=-6.8%;EndoIV counter=110.9%;APE1 FP inh=?
COCc1cc(O)c(O)c(O)c1-c1c(COC)cc(O)c(O)c1O | -2.5% | 0.178µM* | / | 1µM* | 1.58µM* | 0.316µM* | APE1 dye cs=6.5%[57.1 µM];EndoIV counter=144.4%[57.1 µM];APE1 FP inh=6.4%[57.1 µM]
O=C(CSc1nnc(SCc2ccccc2)s1)N/N=C/C=C\c1ccco1 | 17.8µM* | 17.8µM* | -23.9% | 25.1µM* | ? | 12.6µM* | APE1 dye cs=12.6µM*;EndoIV counter=-10.4%;APE1 FP inh=?
CCOC(=O)N1CCC(N2Cc3cccc(C(=O)NCc4ccc5c(c4)OCO5)c3C2=O)CC1 | -20.6% | ? | -10.3% | -10.4% | 3.0% | ?
Cc1ccc(-n2nnnc2SCC(=O)Nc2c(C)n(C)n(-c3ccccc3)c2=O)cc1 | -2.3% | -4.9% | 0.2% | i | 7.0% | /
Cc1ccc(CSc2nnc(SCC(=O)N/N=C/c3c[nH]c4ccccc34)s2)cc1 | -13.9% | 9.2% | ? | ? | ? | -24.4%
COc1cc(/C=C(\C#N)C(=O)c2ccc(O)c(O)c2)cc(I)c1O | / | 5.97µM* | ? | 0.891µM* | 3.55µM* | ? | EndoIV counter=-16.0%[57.1 µM]
Cc1cccc(/C=C(\C(=O)O)c2ccc(S(=O)(=O)N3CCCC3)s2)c1 | / | 11.9µM* | -7.6% | / | 0.8% | /
Cc1cccc(/C=C2/SC(=O)N(Cc3ccccc3Cl)C2=O)n1 | 1.1% | 3.1% | 4.4% | -0.6% | 6.4% | /
CC(=O)c1ccc(NC(=O)CSc2nnc(Cn3cnc4ccccc43)o2)cc1 | -1.5% | -3.5% | -1.2% | -8.5% | 8.6% | /
O=C1c2c(O)cccc2[C@H]([C@@H]2O[C@H](CO)[C@@H](O)[C@H](O)[C@H]2O)c2cc(CO)cc(O)c21 | / | -2.5% | / | / | / | /
Cc1cc(N)n(-c2ccc(Oc3ccccc3)c(S(=O)(=O)O)c2)n1 | 2.7% | 35.5µM* | -7.4% | 2.5% | 7.1% | ? | APE1 dye cs=-4.3%;EndoIV counter=2.4%;APE1 FP inh=11.9%
N#Cc1c(NC(=O)c2ccc(Cn3cc(Br)cn3)o2)sc2c1CCCCCC2 | -12.4% | -3.3% | -9.1% | -3.1% | ? | /
Cn1nc(N)c2ncc(-c3ccc(Cl)cc3)nc21 | / | / | 2.5% | / | / | /
NS(=O)(=O)c1cc2c(cc1Cl)NCNS2(=O)=O | 0.0% | -2.9% | 6.6% | -8.2% | 16.4% | -16.6% | EndoIV counter=-3.1%[57.1 µM]
CC(=O)OCCn1c2nc(=O)[nH]c(=O)c-2nc2cc(C)c(C)cc21 | -3.2% | 4.8% | -8.3% | -5.1% | 7.8% | /
Cc1cccc(NC(=O)Cc2ccc(-c3ccccc3)cc2)n1 | -10.6% | 8.7% | -7.0% | / | ? | /
CC1=NOC(=O)/C1=C\c1ccc(-c2ccccc2Br)o1 | -20.7% | -6.9% | -7.3% | -23.6% | 39.8µM* | /
CCC[n+]1c2ccccc2cc2ccccc21 | -6.8% | 38.3% | -7.1% | / | ? | /
O=C(Nc1ccc(Cc2ccncc2)cc1)c1ccc(S(=O)(=O)N2CCOCC2)cc1 | -1.2% | -4.6% | -5.5% | -4.6% | 6.0% | /
